Measured values from PubChem BioAssay (Tox21).
Values joined by “and” are separate entries in the source; they are usually repeats but may differ in a detail not shown here. Equal values may be shown once. Inconclusive results are not listed. Where a call stands in place of a potency, no number is given. Some structures have more than one record in an assay (separate samples or runs), and their calls can disagree. Active and inactive are the calls of the source. Unless noted, calls come from the whole dose curve; as a rule, active = well fitted curve in the direction sought with a large enough effect in the repeat runs; inconclusive = weak or mixed curves; inactive = no such curve, though single readings can be large; an effect the other way counts as inactive or inconclusive.

Tests used:
[1] = biological target: Aryl hydrocarbon receptor (Homo sapiens) (UniProt P35869); assay: qHTS assay to identify small molecule that activate the aryl hydrocarbon receptor (AhR) signaling pathway (AID 743085); note: nearly all actives have a fitted effect of over 15% in size; note: potency is the fitted concentration of half-maximal effect;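 for activation: HG2L7.5c1 human HepG2 liver cells with stably integrated DRE-driven firefly reporter; series mostly up to about 70 µM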
Outline: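 Reporter assay in engineered HepG2 line HG2L7.5c1, whose plasmid carries twenty dioxin responsive elements upstream of firefly luciferase. Treatment lasted 24 h at 37C; ONE-Glo luminescence gauged induction.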

[2] = qHTS assay to identify small molecule that activate the aryl hydrocarbon receptor (AhR) signaling pathway - cell viability counter screen (AID 743086); note: nearly all actives have a fitted effect of over 45% in size; note: potency is the fitted concentration of half-maximal effect
Outline: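 HepG2-AhR-luc (HG2L7.5c1) cells, 4000/well, were preincubated 5 h at 37C, exposed to compound in qHTS format for 24 hr at 37C, then given CellTiter-Fluor for 30 min; viability was read as fluorescence in the reporter wells.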

[3] = biological target: Peroxisome proliferator-activated receptor gamma (Homo sapiens) (UniProt P37231); assay: qHTS assay to identify small molecule agonists of the peroxisome proliferator-activated receptor gamma (PPARg) signaling pathway (AID 743094; active = well fitted activation curve with a large enough effect in the signal ratio in the repeat runs, not every such curve was filed as active; the % refers to the signal ratio; note: potency is the fitted concentration of half-maximal effect)
Outline: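 Fluorescence-based beta-lactamase readout in HEK293H PPARg UAS-bla cells after 17 h compound exposure (37C) and 1 h B/G FRET substrate incubation at room temperature.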

[4] = qHTS assay for small molecule agonists of the antioxidant response element (ARE) signaling pathway - cell viability counter screen (AID 743203; calls by dose curve; note: nearly all actives have a fitted effect of over 55% in size; note: potency is the fitted concentration of half-maximal effect)
Outline: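 Parallel cytotoxicity read-out for the ARE-bla screen: HepG2 reporter cells, 16 hrs with compounds, then CellTiter-Glo luminescence.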

[5] = qHTS assay for small molecule activators of the heat shock response signaling pathway - cell viability counter screen (AID 743209); note: nearly all actives have a fitted effect of over 50% in size; note: potency is the fitted concentration of half-maximal effect
Outline: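 To flag cytotoxic compounds, HSE-bla HeLa cells plated at 1500 cells/well were dosed for 5 h at 37 C, followed by the reporter FRET read and then CellTiter-Glo, with luminescence recorded 30 min after reagent addition.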

[6] = qHTS assay to identify small molecule agonists of the peroxisome proliferator-activated receptor delta (PPARd) signaling pathway - cell viability counter screen (AID 743211); note: nearly all actives have a fitted effect of over 55% in size; note: potency is the fitted concentration of half-maximal effect
Outline: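 Multiplexed format: after the 2 h room-temperature LiveBLAzer B/G FRET step, CellTiter-Glo was added to the same wells. Luminescence after 30 min gave cell viability; compound exposure was 17 h at 37C.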

[7] = qHTS assay to identify small molecule antagonists of the peroxisome proliferator-activated receptor gamma (PPARg) signaling pathway - cell viability counter screen (AID 743194); details: Potency: co-treated with 50 nM rosiglitazone unless noted; note: nearly all actives have a fitted effect of over 55% in size
Outline: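 PPARg-UAS-bla HEK293H cells were plated, rested 5 h at 37 C, then treated with compounds plus rosiglitazone (50 nM final) for 17 h at 37 C; viability was then read by CellTiter-Glo luminescence after 30 min at room temperature.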

[8] = qHTS assay for small molecule activators of the heat shock response signaling pathway (AID 743210; active = well fitted activation curve with a large enough effect in the signal ratio in the repeat runs, with a control signal flat, not every such curve was filed as active; the % refers to the signal ratio;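 note: HeLa cells with beta-lactamase reporter driven by heat shock elements; series mostly up to about 63 µM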)
Outline: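 Activation of heat shock element-controlled beta-lactamase expression is measured in HeLa cells by LiveBLAzer FRET fluorescence, with compound exposure lasting 5 h at 37 C and substrate loading 2.5 h at room temperature.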

[9] = qHTS assay for small molecule agonists of the antioxidant response element (ARE) signaling pathway (AID 743202; active = well fitted activation curve with a large enough effect in the signal ratio in the repeat runs, not every such curve was filed as active; the % refers to the signal ratio; note: potency is the fitted concentration of half-maximal effect)
Outline: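 Steps: seed ARE-bla HepG2 cells (2,000/well); incubate 5 h at 37 C; add compounds by pin tool; incubate 16 h at 37 C; add FRET substrate; read fluorescence after 2 h at RT.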

[10] = biological target: Peroxisome proliferator-activated receptor gamma (Homo sapiens) (UniProt P37231); assay: qHTS assay to identify small molecule antagonists of the peroxisome proliferator-activated receptor gamma (PPARg) signaling pathway (AID 743191; calls by dose curve; note: nearly all actives have a fitted effect of over 30% in size; note: potency is the fitted concentration of half-maximal effect)
Outline: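 GeneBLAzer PPARg UAS-bla HEK293H cells carrying a UAS-driven beta-lactamase reporter were plated at 3000 cells/well, preincubated 5 h at 37C, then given compound for 17 h at 37C; LiveBLAzer B/G FRET substrate was read after 1 h at room temperature.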

Peroxisome proliferator-activated receptor gamma (Homo sapiens), sequence (P37231 whole entry, looked up): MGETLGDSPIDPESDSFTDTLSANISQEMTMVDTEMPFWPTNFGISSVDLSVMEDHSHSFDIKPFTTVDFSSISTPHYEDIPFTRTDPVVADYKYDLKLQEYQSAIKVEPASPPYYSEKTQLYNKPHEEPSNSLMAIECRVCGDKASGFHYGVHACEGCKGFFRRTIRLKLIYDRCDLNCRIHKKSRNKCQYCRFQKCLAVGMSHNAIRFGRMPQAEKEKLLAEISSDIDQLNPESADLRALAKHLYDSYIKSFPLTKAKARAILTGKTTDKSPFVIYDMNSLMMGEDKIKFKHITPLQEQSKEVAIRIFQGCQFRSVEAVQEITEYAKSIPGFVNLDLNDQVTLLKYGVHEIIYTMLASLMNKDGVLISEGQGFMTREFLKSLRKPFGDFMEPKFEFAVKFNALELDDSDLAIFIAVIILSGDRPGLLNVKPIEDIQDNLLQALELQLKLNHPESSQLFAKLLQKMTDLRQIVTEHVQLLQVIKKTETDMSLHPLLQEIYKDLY
Aryl hydrocarbon receptor (Homo sapiens), sequence (P35869 whole entry, looked up): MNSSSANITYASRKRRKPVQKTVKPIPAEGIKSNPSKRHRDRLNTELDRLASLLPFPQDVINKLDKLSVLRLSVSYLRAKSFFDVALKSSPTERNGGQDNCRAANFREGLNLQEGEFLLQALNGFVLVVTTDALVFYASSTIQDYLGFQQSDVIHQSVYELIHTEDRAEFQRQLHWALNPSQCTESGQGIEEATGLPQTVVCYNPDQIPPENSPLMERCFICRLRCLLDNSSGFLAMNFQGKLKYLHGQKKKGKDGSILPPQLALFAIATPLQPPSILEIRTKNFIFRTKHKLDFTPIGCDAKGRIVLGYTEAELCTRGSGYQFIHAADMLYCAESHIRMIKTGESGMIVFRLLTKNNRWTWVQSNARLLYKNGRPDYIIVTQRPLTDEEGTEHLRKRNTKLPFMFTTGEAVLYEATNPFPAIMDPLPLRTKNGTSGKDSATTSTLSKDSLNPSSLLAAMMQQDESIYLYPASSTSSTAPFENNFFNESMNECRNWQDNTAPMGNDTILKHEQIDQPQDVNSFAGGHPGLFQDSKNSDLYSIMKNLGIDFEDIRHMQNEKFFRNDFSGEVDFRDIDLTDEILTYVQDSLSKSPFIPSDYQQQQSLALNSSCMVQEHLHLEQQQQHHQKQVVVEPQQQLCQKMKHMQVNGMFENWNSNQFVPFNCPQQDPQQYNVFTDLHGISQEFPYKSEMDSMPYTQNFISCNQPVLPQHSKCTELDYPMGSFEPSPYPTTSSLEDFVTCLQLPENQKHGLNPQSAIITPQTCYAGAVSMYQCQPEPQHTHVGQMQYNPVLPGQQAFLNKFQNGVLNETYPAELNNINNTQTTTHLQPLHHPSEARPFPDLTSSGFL

| Structure (SMILES) | Potency [1] | Potency [2] | Potency [3] | Potency [4] | Potency [5] | Potency [6] | Potency [7] | Potency [8] | Potency [9] | Potency [10] |
| --- | --- | --- | --- | --- | --- | --- | --- | --- | --- | --- |
| O=S(=O)(c1ccc(Cl)cc1)c1ccc(Cl)cc1 | inactive | inactive | inactive | inactive | inactive |  |  |  |  |  |
| CCC(C)(C)C(=O)OC1=C(c2ccc(Cl)cc2Cl)C(=O)OC12CCCCC2 | inactive | inactive | 1.74 µM (active) | 30.6 µM (active) | 54.9 µM (active) | inactive |  |  |  |  |
| FC(F)(F)c1cccc(C2=CCN(CCc3ccc4ccccc4c3)CC2)c1 | inactive | inactive | inactive | inactive |  | inactive | inactive | inactive |  |  |
| BrC(Br)Br | inactive | inactive | inactive | inactive | inactive | inactive |  | inactive | inactive |  |
| Cc1cc(C)cc(OP(=O)(Oc2cc(C)cc(C)c2)Oc2cc(C)cc(C)c2)c1 | 9.84 µM (active) | inactive |  | inactive | inactive |  | inactive | inactive |  | inactive |
| Nc1ccccc1C(=O)OC/C=C/c1ccccc1 | 61.3 µM (active) | inactive | inactive | 68.7 µM (active) |  | 39 µM (active) |  |  |  |  |
| COP(=O)(OC)SCn1c(=O)oc2cc(Cl)cnc21 | 43.3 µM (active) | inactive | inactive | 48.6 µM (active) |  | inactive | inactive | inactive |  |  |
| Cc1cc(C(C)(C)c2cc(C)c(O)c(C)c2)cc(C)c1O | inactive | 52.7 µM (active) |  |  |  | 47.4 µM (active) |  | inactive |  | 29.9 µM (active) |
| CC1(C)[C@H](C(=O)O[C@H](C#N)c2cccc(Oc3ccccc3)c2)[C@@H]1/C=C(\Cl)C(F)(F)F | inactive | inactive |  | inactive | inactive |  | inactive |  | inactive | inactive |
| O=C1NCN(c2ccccc2)C12CCN(CC1COc3ccccc3O1)CC2 (stereo unspecified) | inactive | inactive | inactive | inactive | inactive |  |  | inactive | inactive |  |
| Oc1ccc(C(c2ccc(O)cc2)(C(F)(F)F)C(F)(F)F)cc1 | 6.86 µM (active) | inactive | inactive | inactive and 43.3 µM (active) | inactive | inactive and 54.9 µM (active) |  | inactive |  |  |
| [Cl][Sb]([Cl])[Cl] | inactive | inactive | inactive | inactive |  |  |  |  | 5.45 µM (active) |  |
| FC(Cl)(Cl)Cl | inactive | inactive |  | inactive |  |  | inactive | inactive | inactive | inactive |
| CC(C)OC(=O)C(O)(c1ccc(Cl)cc1)c1ccc(Cl)cc1 | inactive | inactive | inactive | inactive | inactive | inactive |  | inactive | inactive |  |
| Oc1c(Cl)c(Cl)cc(Cl)c1Cl | inactive | inactive |  |  | inactive |  | inactive |  |  | 3.78 µM (active) |
| C1CCC2CCCCC2C1 (stereo unspecified) | inactive | inactive | inactive | inactive | inactive |  |  | inactive |  |  |
| CCOP(=S)(OCC)OC(Cl)C(Cl)(Cl)Cl (stereo unspecified) | inactive | inactive | inactive |  | inactive |  |  | inactive |  |  |
| BrCBr | inactive | inactive | inactive | inactive | inactive | inactive |  | inactive | inactive |  |
| C[C@]12CC[C@@H]3c4ccc(OC(=O)N(CCCl)CCCl)cc4CC[C@H]3[C@@H]1CC[C@@H]2O | inactive | inactive | inactive |  |  | inactive |  | inactive |  |  |
| C[C@]12CC[C@H]3[C@@H](CCC4=CC(=O)CC[C@@]43C)[C@@H]1CC[C@@H]2O | inactive | inactive | inactive | inactive | inactive | inactive |  | inactive |  |  |
| O=C(NC(=O)c1c(F)cccc1F)Nc1cc(Cl)c(OC(F)(F)C(F)F)c(Cl)c1 | 0.137 µM (active) | inactive |  | inactive | inactive | inactive | inactive | inactive |  | inactive |
| ClC1=C(Cl)[C@]2(Cl)[C@H]3[C@H]([C@H]4C=C[C@H]3C4)[C@@]1(Cl)C2(Cl)Cl | inactive | inactive | inactive | inactive | inactive |  |  | inactive |  |  |
| Clc1ccc(C(c2ccccc2Cl)C(Cl)(Cl)Cl)cc1 (stereo unspecified) | inactive | inactive | inactive | 61.5 µM (active) | inactive | 49.3 µM (active) and 28.7 µM (active) |  |  |  |  |
| CC(C)CC(C)N (stereo unspecified) | inactive | inactive | inactive | inactive | inactive | inactive |  | inactive | inactive |  |
| CCCCCCCCCCCCBr | inactive | inactive |  |  | inactive |  |  | inactive |  | inactive |
| Cc1cc(C)c(C2=C(OC(=O)CC(C)(C)C)C3(CCCC3)OC2=O)c(C)c1 | inactive | inactive |  | inactive | inactive | inactive |  | inactive |  |  |
